Hits are enriched below; roughly 14% of the tested compounds scored in any of these assays.
HCMV antiviral: human cytomegalovirus inhibition; HFF cells, HCMV-luciferase reporter, 72 h; hits give low values; activity change, negative = inhibition, % at 57.5 µM; hit rate 4.5% among 410,000; in the data active = activity change below about -60%; inconclusive = no clear call, values can overlap the other calls; inactive = above about -39%
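Inhibition of viral replication was scored as loss of reporter luminescence in HFFs infected with HCMV-luciferase (MOI 1 PFU/cell) for 72 h; compounds tested at 2 doses, normalized to buffer and Salinomycin controls.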
Pf growth 48h: inhibits P. falciparum growth in the first generation, 48 h | hit rate 5.9% among 310,000 | Potency, µM (highest dose often 28.7 µM), for the others: top-dose activity change, negative = inhibition, usual class: inhibitors | P. falciparum luciferase growth in erythrocytes, 48 h; also: potency is read from the fitted curve at half-maximal effect
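A one-generation exposure of luciferase-tagged malaria parasites in RPMI 1640/Albumax erythrocyte culture, 37 C and 5% CO2. Inhibition is inferred from decreased luminescence after adding detection reagent.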
Sm TGR block: inhibitors of Schistosoma mansoni thioredoxin glutathione reductase; AID 485364; purified TGR, DTNB reduction, TNB absorbance 405 nm; Q962Y6; Potency, µM (top dose mostly 114 µM), for the others: top-dose activity change, negative = inhibition, most hits filed as inhibitors; hit rate 3% among 360,000; also: potency is read from the fitted curve at half-maximal effect; nearly all actives have a fitted effect of over 60% in size
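TGR 20 nM + NADPH 100 uM (dispensed conc.), cpd preinc 15 min RT; start with NADPH (500 uM addition) then DTNB (15 mM addition). Kinetic TNB absorbance, 405 nm filter. Four-parameter Hill fit across titration.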
Pf growth 96h: P. falciparum growth inhibition at 96 hours; P. falciparum luciferase reporter growth, 96 h; AID 504834; hit rate 6.9% among 320,000; Potency, µM (series often up to 28.7 µM), without a hit: top-dose activity change, negative = inhibition, most hits filed as inhibitors; also: potency is read from the fitted curve at half-maximal effect
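Plates of compound plus infected erythrocytes (2% hematocrit, 0.05% parasitemia final) incubate 96 hours, 37 C, 5% CO2. Detection reagent added; reduced luminescence from the parasites' luciferase reporter flags inhibition.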
Giardia FBPA inh: Giardia lamblia aldolase inhibition; A8B2U2; purified Giardia FBPA; Potency, µM (series often up to 59.6 µM), for the others: at the top dose activity, negative = inhibition, hits mostly inhibitors; hit rate 0.71% among 290,000; AID 2451; also: potency is read from the fitted curve at half-maximal effect; nearly all actives have a fitted effect of over 55% in size
Target sequence (A8B2U2 whole entry, looked up): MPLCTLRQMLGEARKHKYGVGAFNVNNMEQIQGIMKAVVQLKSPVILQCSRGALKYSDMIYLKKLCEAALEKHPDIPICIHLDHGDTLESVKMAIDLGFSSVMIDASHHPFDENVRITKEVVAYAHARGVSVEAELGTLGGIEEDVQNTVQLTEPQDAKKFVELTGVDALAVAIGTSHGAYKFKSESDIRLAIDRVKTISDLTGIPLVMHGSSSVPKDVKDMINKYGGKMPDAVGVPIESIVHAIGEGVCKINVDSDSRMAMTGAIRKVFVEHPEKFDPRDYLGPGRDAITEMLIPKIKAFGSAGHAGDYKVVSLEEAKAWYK
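Giardia FBPA (40 nM reagent) was preincubated 10 min at RT with compound (up to 57.5 uM final), then substrate plus GAPDH/TPI/NAD/arsenate coupling system with diaphorase/resazurin was added; resorufin fluorescence (525/598 nm) was read after 20 min.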
* = called active by the depositor; i = inactive; ? = inconclusive; / = not tested or not shown; [ ] = remark or other dose. Unless noted, calls follow the shape of the dose curve; as a rule, active = well fitted curve in the direction sought with a large enough effect; inconclusive = small, poorly fitted or top-dose-only effect, or another doubt; inactive = no such curve, though single readings can be large; an effect the other way counts as inactive or inconclusive. % is scaled to controls: 0 for no effect and ±100 for the full control effect.

SMILES	HCMV antiviral	Pf growth 48h	Sm TGR block	Pf growth 96h	Giardia FBPA inh
COc1cc2c(cc1OC)C1=C(C#N)CCC(=NC(=O)c3ccc(Cl)cc3)N1CC2	4.1	-1.9%	9.9%	?	-2.9%
Cc1ccc(SCC(c2ccccc2)N2CCN(CCc3ccccc3)CCC2=O)cc1 (centres undefined)	/	/	/	/	4.0%
CCOc1ccc(NC(=O)CN(C)C(=O)c2ccncc2)cc1OCC	7.0	8.8%	25.1µM*	?	/
Cc1ccsc1C(=O)OCC(=O)N(Cc1ccccc1)C(C)C	-20.7	/	/	/	/
COc1ccccc1NS(=O)(=O)c1ccc(C(=O)NCC(c2ccco2)N2CCCCC2)cc1 (centres undefined)	0.0	/	/	/	/
NC(=O)c1cn(C2OC(CO)C(O)C2O)c2ncnc(N)c12 (centres undefined)	-97.1*	0.104µM*	-0.5%	0.117µM*	0.7%
NC(=O)C1CCCNC1 (centres undefined)	-29.6	35.8%	28.2µM*	3.4%	6.7%
O=C(Nc1ccc(Br)cn1)c1ccc(Br)s1	-99.3*	144.4%	-23.2%	244.7%	3.1%
Cc1cc2cc(NC(=O)c3ccco3)ccc2[nH]1	50.4	130.6%	7.5%	17.0%[5.75 µM]	?
Cc1ccccc1CN1CCN(C2CCC2)CC1CCO (centres undefined)	-35.4	0.7%	-24.9%	14.7µM*	5.8%
Cc1cc(Nc2cccc(C(F)(F)F)c2)nc2ccc(NC(=O)c3cccnc3)cc12	-107.3*	/	10.2%	/	/
CC12C(=O)N(c3cccc4cccnc34)C(=O)C1C1C=CC2C1 (centres undefined)	-18.5	/	1.6%	6.57µM*	0.0%
O=C(NNC(=S)NCc1ccco1)c1cccs1	-17.7	5.5%	8.8%	?	-4.7%
CCCCC(=O)NC(c1ccc(N(CC)CC)cc1)c1ccc2cccnc2c1O (centres undefined)	-95.7*	?	3.2%	10.6%	?
Cc1ccc(NC(=O)NCc2ccc3[nH]c(C)cc3c2)cc1	-84.2*	-11.8%	-14.0%	56.4%	-5.5%
CC(=O)c1cccc(-c2ccnc3c2CC(C(=O)Nc2ccc(C(C)C)cc2)O3)c1 (centres undefined)	-82.3*	/	/	/	/
CC(NC(=O)Nc1nnc(C(F)(F)F)s1)(C(F)(F)F)C(F)(F)F	-98.0*	3.29µM*	1.7%	4.8%	-26.4%
O=c1[nH]c(/C=C\c2cccc(Cl)c2)nc(O)c1[N+](=O)[O-]	38.7	?	-19.8%	?	7.4%
CC(C)(C)NC(=O)C(c1ccc(O)cc1)N(Cc1ccco1)C(=O)CCC(=O)Nc1ccccn1 (centres undefined)	4.2	-5.7%	-10.2%	-29.5%	8.4%
CC1CN(C(=O)/C=C/c2ccccc2[N+](=O)[O-])CC(C)O1 (centres undefined)	?	16.7%	/	?	-0.5%
C[C@@H]1CC(=O)N(C)[C@H](c2ccccc2)[C@H]1S(=O)(=O)c1ccccc1	-8.4	/	/	/	/
Cc1cccc(C(=O)N[C@H]2CC[C@@]34CCCN3C(=O)CCC[C@H]4[C@H]2Cc2ccccc2)c1	-26.6	/	/	/	/
Nc1ncnc2c1nc(-c1ccccc1)n2C1OC(CO)C(O)C1O (centres undefined)	11.0	/	/	/	/
Cc1cc(=O)[nH]c(N/N=C/c2c(C)nn(-c3ccccc3)c2C)n1	-39.4	11.7µM*	-10.1%	-24.8%	-4.3%
NC(=O)C1(N2CCCCC2)CCN(C2CC(=O)N(CCc3ccccc3)C2=O)CC1 (centres undefined)	9.7	14.2%	?	/	11.6%
SMILES	HCMV antiviral	Pf growth 48h	Sm TGR block	Pf growth 96h	Giardia FBPA inh
Cc1ccc(NC(=O)CSc2nc(NS(=O)(=O)c3ccccc3)cc(=O)[nH]2)cc1	/	/	5.7%	3.7µM*	-14.8%
CCN1C(=O)N(CC)C(=O)C2(Cc3ccccc3N3CCN(c4ccccc4)CC32)C1=O (centres undefined)	42.8	?	44.7µM*	?	-14.0%
CN(CC(=O)Nc1ccc(S(=O)(=O)N2CCCC2)cc1)Cc1cccc(Cl)c1Cl	-39.7	-28.3%	4.8%	9.28µM*	1.2%
Cc1ccc(S(=O)(=O)N2CCN(C(=O)COC(=O)C3(C)CC3(Cl)Cl)CC2)c(C)c1 (centres undefined)	-28.4	10.4µM*	-8.3%	?	/
Cc1ccccc1NC(=O)c1sc2nc(-c3ccncc3)ccc2c1N	?	/	6.0%	/	/
CCOC(=O)N1CCN(C2=C(NS(=O)(=O)c3ccc(NC(C)=O)cc3)C(=O)c3ccccc3C2=O)CC1	?	?	?	9.28µM*	/
CCCCCOCC1CC(C/C(C)=N/Nc2nc(-c3ccccc3)cs2)C(=O)O1 (centres undefined)	23.8	?	5.0%	58.8%	-27.5%
CCNc1nc(NC(C)C)nc(Oc2ccc(OCc3ccccc3)nn2)n1	199.3	?	1.1%	-33.0%	7.2%
O=C(NCc1ccco1)/C(=C/c1cccc(C(F)(F)F)c1)c1nc2ccccc2[nH]1	-100.3*	?	-0.1%	?	-12.8%
COc1cccc(CN(C)CC(O)COc2cc(Cl)ccc2Cl)c1 (centres undefined)	-12.2	10.4µM*	-1.4%	?	?
O=C(N/N=C/c1ccc(Cl)cc1)c1n[nH]c2c1CCCC2	-90.6*	101.4%	15.5%	57.0%	4.1%
CCC(Cc1ccccc1)NC(=O)Cn1ncc2c3ccccc3n(Cc3ccc(F)cc3)c2c1=O (centres undefined)	?	/	-2.8%	/	/
Cc1cc2c(cc1S(=O)(=O)C(C)CC(=O)NC1CCC(C)CC1)OCC(=O)N2 (centres undefined)	2.8	/	-2.8%	/	/
O=C(CNCc1ccc(Cl)cc1)Nc1cc(S(=O)(=O)N2CCCC2)ccc1Cl	-15.3	/	/	/	/
CCOc1ccc(NC(=O)C2CCCN(S(=O)(=O)c3ccc(Br)s3)C2)cc1 (centres undefined)	-4.0	/	-8.8%	/	/
O=C(Nc1ccc(F)c(F)c1)c1ccco1	-78.1*	?	31.0%	i	-10.2%
Cc1ccc(C(=O)N2CCN(c3ccc(F)cc3)CC2)cc1NC(=O)c1nsc2ccccc12	28.9	/	0.5%	/	/
CCN(CC)CCN1C(=O)c2oc3ccccc3c(=O)c2C1c1cccc(Br)c1 (centres undefined)	-3.9	?	-0.3%	0.928µM*	9.5%

Screening results deposited in PubChem by National Center for Advancing Translational Sciences (NCATS).
